Numbering of substitutions follows the chain as printed.
Assays:
Assay in all cases: PBM; 200 nM protein, PBS
Conditions in all cases: dsDNA, one strand shown
[1] = biological target: T1, SIX6 (Homo sapiens, UniProt O95475 114-200, L167I)
T1 sequence: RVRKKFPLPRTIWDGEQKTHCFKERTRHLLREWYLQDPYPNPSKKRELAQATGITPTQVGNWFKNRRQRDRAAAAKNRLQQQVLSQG

[2] = biological target: T2, SIX6 (Homo sapiens, UniProt O95475 114-200, L143V)
T2 sequence: T1 sequence with L30V, I54L

[3] = biological target: T3, SIX6 (Homo sapiens, UniProt O95475 114-200, H141N)
T3 sequence: T1 sequence with H28N, I54L

[4] = biological target: T4, SIX6 (Homo sapiens, UniProt O95475 114-200, T165P)
T4 sequence: T1 sequence with T52P, I54L

[5] = biological target: T5, SIX6 (Homo sapiens, UniProt O95475 114-200, L167M)
T5 sequence: T1 sequence with I54M

[6] = biological target: T6, SIX6 (Homo sapiens, UniProt O95475 114-200, L143M)
T6 sequence: T1 sequence with L30M, I54L

[7] = biological target: T7, SIX6 (Homo sapiens, UniProt O95475 114-200, L143I)
T7 sequence: T1 sequence with L30I, I54L

[8] = biological target: T8, SIX6 (Homo sapiens, UniProt O95475 114-200, T165G)
T8 sequence: T1 sequence with T52G, I54L

[9] = biological target: T9, SIX6 (Homo sapiens, UniProt O95475 114-200, T139Q)
T9 sequence: T1 sequence with T26Q, I54L

[10] = biological target: T10, SIX6 (Homo sapiens, UniProt O95475 114-200, T165A)
T10 sequence: T1 sequence with T52A, I54L

[11] = biological target: T11, SIX6 (Homo sapiens, UniProt O95475 114-200, L167V)
T11 sequence: T1 sequence with I54V

[12] = biological target: T12, SIX6 (Homo sapiens, UniProt O95475 114-200)
T12 sequence: T1 sequence with I54L

[13] = biological target: T13, SIX6 (Homo sapiens, UniProt O95475 114-200, T165I)
T13 sequence: T1 sequence with T52I, I54L

Sequence	binding signal [1]	binding signal [2]	binding signal [3]	binding signal [4]	binding signal [5]	binding signal [6]	binding signal [7]	binding signal [8]	binding signal [9]	binding signal [10]	binding signal [11]	binding signal [12]	binding signal [13]
GGCCTCCA	8.94 upbm affinity estimate (log intensity, higher = more binding, comparable within an allelic series)	8.93 upbm affinity estimate (log intensity, higher = more binding, comparable within an allelic series)	8.87 upbm affinity estimate (log intensity, higher = more binding, comparable within an allelic series)	9.13 upbm affinity estimate (log intensity, higher = more binding, comparable within an allelic series)	8.94 upbm affinity estimate (log intensity, higher = more binding, comparable within an allelic series)	8.87 upbm affinity estimate (log intensity, higher = more binding, comparable within an allelic series)	8.9 upbm affinity estimate (log intensity, higher = more binding, comparable within an allelic series)	9 upbm affinity estimate (log intensity, higher = more binding, comparable within an allelic series)	8.8 upbm affinity estimate (log intensity, higher = more binding, comparable within an allelic series)	8.84 upbm affinity estimate (log intensity, higher = more binding, comparable within an allelic series)	9.03 upbm affinity estimate (log intensity, higher = more binding, comparable within an allelic series)	8.82 upbm affinity estimate (log intensity, higher = more binding, comparable within an allelic series)	8.87 upbm affinity estimate (log intensity, higher = more binding, comparable within an allelic series)
ACTGCCGG	9.01 upbm affinity estimate (log intensity, higher = more binding, comparable within an allelic series)	9.11 upbm affinity estimate (log intensity, higher = more binding, comparable within an allelic series)	9.15 upbm affinity estimate (log intensity, higher = more binding, comparable within an allelic series)	9.02 upbm affinity estimate (log intensity, higher = more binding, comparable within an allelic series)	9.04 upbm affinity estimate (log intensity, higher = more binding, comparable within an allelic series)	9.15 upbm affinity estimate (log intensity, higher = more binding, comparable within an allelic series)	9.19 upbm affinity estimate (log intensity, higher = more binding, comparable within an allelic series)	9.17 upbm affinity estimate (log intensity, higher = more binding, comparable within an allelic series)	9.29 upbm affinity estimate (log intensity, higher = more binding, comparable within an allelic series)	9.08 upbm affinity estimate (log intensity, higher = more binding, comparable within an allelic series)	9.11 upbm affinity estimate (log intensity, higher = more binding, comparable within an allelic series)	9.23 upbm affinity estimate (log intensity, higher = more binding, comparable within an allelic series)	9.16 upbm affinity estimate (log intensity, higher = more binding, comparable within an allelic series)
GACGGCCC	8.94 upbm affinity estimate (log intensity, higher = more binding, comparable within an allelic series)	8.75 upbm affinity estimate (log intensity, higher = more binding, comparable within an allelic series)	8.98 upbm affinity estimate (log intensity, higher = more binding, comparable within an allelic series)	8.86 upbm affinity estimate (log intensity, higher = more binding, comparable within an allelic series)	8.9 upbm affinity estimate (log intensity, higher = more binding, comparable within an allelic series)	8.78 upbm affinity estimate (log intensity, higher = more binding, comparable within an allelic series)	8.82 upbm affinity estimate (log intensity, higher = more binding, comparable within an allelic series)	9 upbm affinity estimate (log intensity, higher = more binding, comparable within an allelic series)	8.92 upbm affinity estimate (log intensity, higher = more binding, comparable within an allelic series)	8.88 upbm affinity estimate (log intensity, higher = more binding, comparable within an allelic series)	8.84 upbm affinity estimate (log intensity, higher = more binding, comparable within an allelic series)	8.88 upbm affinity estimate (log intensity, higher = more binding, comparable within an allelic series)	8.88 upbm affinity estimate (log intensity, higher = more binding, comparable within an allelic series)
GCAAAGCC	8.97 upbm affinity estimate (log intensity, higher = more binding, comparable within an allelic series)	8.93 upbm affinity estimate (log intensity, higher = more binding, comparable within an allelic series)	8.96 upbm affinity estimate (log intensity, higher = more binding, comparable within an allelic series)	9 upbm affinity estimate (log intensity, higher = more binding, comparable within an allelic series)	9.02 upbm affinity estimate (log intensity, higher = more binding, comparable within an allelic series)	8.9 upbm affinity estimate (log intensity, higher = more binding, comparable within an allelic series)	8.91 upbm affinity estimate (log intensity, higher = more binding, comparable within an allelic series)	8.9 upbm affinity estimate (log intensity, higher = more binding, comparable within an allelic series)	9 upbm affinity estimate (log intensity, higher = more binding, comparable within an allelic series)	8.93 upbm affinity estimate (log intensity, higher = more binding, comparable within an allelic series)	8.94 upbm affinity estimate (log intensity, higher = more binding, comparable within an allelic series)	8.98 upbm affinity estimate (log intensity, higher = more binding, comparable within an allelic series)	8.92 upbm affinity estimate (log intensity, higher = more binding, comparable within an allelic series)
ATATACAC	10.9 upbm affinity estimate (log intensity, higher = more binding, comparable within an allelic series)	10.4 upbm affinity estimate (log intensity, higher = more binding, comparable within an allelic series)	10.9 upbm affinity estimate (log intensity, higher = more binding, comparable within an allelic series)	10.1 upbm affinity estimate (log intensity, higher = more binding, comparable within an allelic series)	10.8 upbm affinity estimate (log intensity, higher = more binding, comparable within an allelic series)	10.9 upbm affinity estimate (log intensity, higher = more binding, comparable within an allelic series)	10.4 upbm affinity estimate (log intensity, higher = more binding, comparable within an allelic series)	11.1 upbm affinity estimate (log intensity, higher = more binding, comparable within an allelic series)	11 upbm affinity estimate (log intensity, higher = more binding, comparable within an allelic series)	10.9 upbm affinity estimate (log intensity, higher = more binding, comparable within an allelic series)	10.7 upbm affinity estimate (log intensity, higher = more binding, comparable within an allelic series)	10.9 upbm affinity estimate (log intensity, higher = more binding, comparable within an allelic series)	10.9 upbm affinity estimate (log intensity, higher = more binding, comparable within an allelic series)
AGTATATC	11 upbm affinity estimate (log intensity, higher = more binding, comparable within an allelic series)	10.3 upbm affinity estimate (log intensity, higher = more binding, comparable within an allelic series)	10.9 upbm affinity estimate (log intensity, higher = more binding, comparable within an allelic series)	9.93 upbm affinity estimate (log intensity, higher = more binding, comparable within an allelic series)	10.8 upbm affinity estimate (log intensity, higher = more binding, comparable within an allelic series)	10.9 upbm affinity estimate (log intensity, higher = more binding, comparable within an allelic series)	10.3 upbm affinity estimate (log intensity, higher = more binding, comparable within an allelic series)	10.9 upbm affinity estimate (log intensity, higher = more binding, comparable within an allelic series)	11 upbm affinity estimate (log intensity, higher = more binding, comparable within an allelic series)	10.8 upbm affinity estimate (log intensity, higher = more binding, comparable within an allelic series)	10.7 upbm affinity estimate (log intensity, higher = more binding, comparable within an allelic series)	10.8 upbm affinity estimate (log intensity, higher = more binding, comparable within an allelic series)	10.9 upbm affinity estimate (log intensity, higher = more binding, comparable within an allelic series)

Source: publication PMC11006913
